Inconclusive results are not listed. Calls of active or inactive are those of the source. Unless noted, calls follow the shape of the dose curve; as a rule, active = well fitted curve in the direction sought with a large enough effect in the repeat runs; inconclusive = weak or mixed curves; inactive = no such curve, though single readings can be large; an effect the other way counts as inactive or inconclusive.
Assays:
[1] = target: Peroxisome proliferator-activated receptor delta (Homo sapiens) (UniProt Q03181); assay: qHTS assay to identify small molecule agonists of the peroxisome proliferator-activated receptor delta (PPARd) signaling pathway (AID 743212; calls by dose curve)
Peroxisome proliferator-activated receptor delta (Homo sapiens), sequence (Q03181 whole entry, looked up): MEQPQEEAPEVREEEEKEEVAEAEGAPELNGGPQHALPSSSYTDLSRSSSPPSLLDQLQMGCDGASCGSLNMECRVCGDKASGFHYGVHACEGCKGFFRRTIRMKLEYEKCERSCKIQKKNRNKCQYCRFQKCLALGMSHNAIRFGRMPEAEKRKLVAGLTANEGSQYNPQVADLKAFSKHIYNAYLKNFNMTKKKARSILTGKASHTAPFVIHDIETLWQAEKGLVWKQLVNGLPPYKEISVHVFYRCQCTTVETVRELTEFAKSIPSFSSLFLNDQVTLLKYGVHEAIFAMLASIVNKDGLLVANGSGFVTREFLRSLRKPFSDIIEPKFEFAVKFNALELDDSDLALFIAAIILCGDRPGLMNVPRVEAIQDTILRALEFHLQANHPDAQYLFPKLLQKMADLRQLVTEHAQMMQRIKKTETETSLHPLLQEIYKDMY
Outline: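 HEK293H PPARd-bla cells; 5 h preincubation 37 C/5% CO2; compound (DMSO) 37 C; LiveBLAzer B/G FRET substrate 2 h RT; fluorescence intensity.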

[2] = qHTS assay to identify small molecule antagonists of the peroxisome proliferator-activated receptor delta (PPARd) signaling pathway - cell viability counter screen (AID 743213); also: nearly all actives have a fitted effect of over 50% in size
Outline: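 In this counter screen, HEK293H cells carrying a UAS-beta-lactamase reporter are co-treated with test compounds and 300 nM L165041 (final) for 17 h at 37 C; cell viability is quantified by CellTiter-Glo luminescence.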

[3] = target: Peroxisome proliferator-activated receptor delta (Homo sapiens) (UniProt Q03181); assay: qHTS assay to identify small molecule antagonists of the peroxisome proliferator-activated receptor delta (PPARd) signaling pathway (AID 743215; active = well fitted inhibition curve with a large enough effect in the signal ratio in the repeat runs, not every such curve was filed as active; the % refers to the signal ratio;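 also: cells stimulated with agonist L165041 at 300 nM final during compound exposure; series mostly up to about 62 µM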)
Outline: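 Inhibition of L165041-driven (300 nM final) PPARd signaling is scored in HEK293H UAS-bla cells. Exposure lasts 17 h at 37 C; beta-lactamase activity is then read by FRET substrate fluorescence after 2 h at room temperature.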

[4] = target: Bile acid receptor (Homo sapiens) (UniProt Q96RI1); assay: qHTS assay to identify small molecule antagonists of the farnesoid-X-receptor (FXR) signaling pathway (AID 743217; active = well fitted inhibition curve with a large enough effect in the signal ratio in the repeat runs, not every such curve was filed as active; the % refers to the signal ratio)
Bile acid receptor (Homo sapiens), sequence (Q96RI1 whole entry, looked up): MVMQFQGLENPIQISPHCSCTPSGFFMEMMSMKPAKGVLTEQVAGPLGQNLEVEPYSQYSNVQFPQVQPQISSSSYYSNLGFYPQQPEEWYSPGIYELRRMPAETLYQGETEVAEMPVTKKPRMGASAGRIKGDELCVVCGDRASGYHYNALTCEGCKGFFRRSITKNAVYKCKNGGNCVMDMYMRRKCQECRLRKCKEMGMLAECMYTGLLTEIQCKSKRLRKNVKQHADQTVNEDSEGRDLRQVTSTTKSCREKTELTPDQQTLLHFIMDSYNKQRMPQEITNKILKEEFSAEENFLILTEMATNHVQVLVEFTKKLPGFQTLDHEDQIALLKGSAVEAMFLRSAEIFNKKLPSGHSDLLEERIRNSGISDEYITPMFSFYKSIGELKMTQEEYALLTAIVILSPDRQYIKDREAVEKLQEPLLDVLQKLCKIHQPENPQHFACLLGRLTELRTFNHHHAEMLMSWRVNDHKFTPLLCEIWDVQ
Outline: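 Antagonist mode against 50 uM (final) chenodeoxycholic acid stimulation in FXR-bla HEK 293T cells, 16 h at 37 °C. Inhibition detected as reduced beta-lactamase activity via LiveBLAzer B/G FRET fluorescence after 2 h at room temperature.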

[5] = target: Bile acid receptor (Homo sapiens) (UniProt Q96RI1); assay: qHTS assay to identify small molecule agonists of the farnesoid-X-receptor (FXR) signaling pathway (AID 743220; active = well fitted activation curve with a large enough effect in the signal ratio in the repeat runs, not every such curve was filed as active; the % refers to the signal ratio)
Outline: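 Beta-lactamase reporter under UAS control in GeneBLAzer FXR HEK 293T cells (5000/well) measured with LiveBLAzer FRET substrate after 2 h at room temperature. Compound exposure lasted 16 h at 37C.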

[6] = qHTS assay to identify small molecule antagonists of the farnesoid-X-receptor (FXR) signaling pathway - cell viability counter screen (AID 743221; active = well fitted cell-killing curve with a large enough effect in the repeat runs, not every such curve was filed as active; also: nearly all actives have a fitted effect of over 50% in size; also: potency is read from the fitted curve at half-maximal effect)
Outline: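 FXR-UAS-bla HEK 293T cells were treated with test compounds plus chenodeoxycholic acid (50 uM final) for 16 h at 37 C. Cell viability in the same wells was then read as CellTiter-Glo luminescence after 30 min at room temperature.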

[7] = target: Vitamin D3 receptor (Homo sapiens) (UniProt P11473); assay: qHTS assay to identify small molecule agonists of the vitamin D receptor (VDR) signaling pathway (AID 743222; calls by dose curve)
Vitamin D3 receptor (Homo sapiens), sequence (P11473 whole entry, looked up): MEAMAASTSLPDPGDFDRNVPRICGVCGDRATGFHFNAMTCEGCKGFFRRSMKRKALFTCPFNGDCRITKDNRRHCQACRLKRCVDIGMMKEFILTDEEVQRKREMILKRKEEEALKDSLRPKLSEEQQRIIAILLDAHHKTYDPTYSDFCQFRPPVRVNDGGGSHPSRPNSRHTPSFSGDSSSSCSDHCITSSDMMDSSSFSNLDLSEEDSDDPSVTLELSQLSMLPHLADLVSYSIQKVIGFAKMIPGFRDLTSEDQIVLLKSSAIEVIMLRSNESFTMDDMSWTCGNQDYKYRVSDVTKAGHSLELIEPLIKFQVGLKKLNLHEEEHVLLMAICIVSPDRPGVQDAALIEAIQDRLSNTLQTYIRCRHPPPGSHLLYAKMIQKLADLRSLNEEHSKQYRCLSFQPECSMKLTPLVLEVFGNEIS
Outline: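 Quantitative HTS agonist-mode screen: compounds in DMSO were pin-transferred onto VDR-bla cells and incubated 16 h at 37C, 5% CO2. Reporter activity was detected with LiveBLAzer B/G FRET substrate after 2 h at room temperature.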

[8] = target: Vitamin D3 receptor (Homo sapiens) (UniProt P11473); assay: qHTS assay to identify small molecule antagonists of the vitamin D receptor (VDR) signaling pathway (AID 743223; active = well fitted inhibition curve with a large enough effect in the signal ratio in the repeat runs, not every such curve was filed as active; the % refers to the signal ratio)
Outline: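 VDR-bla cells were plated, incubated 4 h at 37C, then given compound and 1alpha,25-dihydroxyvitamin D3 (3 nM final). After 16 h at 37C, LiveBLAzer B/G FRET substrate was added for 2 h at room temperature and fluorescence read.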

[9] = qHTS assay to identify small molecule agonists of the vitamin D receptor (VDR) signaling pathway - cell viability counter screen (AID 743224); also: series mostly up to about 63 µM; nearly all actives have a fitted effect of over 50% in size
Outline: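 Viability is measured in the same wells as the VDR-bla reporter assay: after 16 h compound treatment and 2 h substrate loading, CellTiter-Glo is added and luminescence read 30 min later.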

[10] = qHTS assay to identify small molecule agonists of the farnesoid-X-receptor (FXR) signaling pathway - cell viability counter screen (AID 743218); also: nearly all actives have a fitted effect of over 45% in size
Outline: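 Cytotoxicity counter-screen run in parallel, same wells: FXR-UAS-bla HEK 293T cells dosed 16 h at 37 C, viability read by CellTiter-Glo luminescence after 30 min at room temperature.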

Measured: Potency

CC(=O)C(C)=O
not listed: [10]
inactive: all other assays above

CCCCCCC(O)CCOC(C)=O (stereo not given)
not listed: [8]
inactive: all other assays above

Cc1oc(=O)oc1COC(=O)[C@@H]1N2C(=O)[C@@H](NC(=O)[C@H](N)c3ccccc3)[C@H]2SC1(C)C
not listed: [8]
inactive: all other assays above

CCCCCCCCCCCCCC(=O)OCC(O)CO (stereo not given)
not listed: [5] | [8]
inactive: all other assays above

Cc1cccc(C)c1NC(=O)c1cc(S(N)(=O)=O)c(Cl)cc1O
not listed: [8] | [9]
inactive: all other assays above

CCN(CC)C(=O)N1CCN(C)CC1
not listed: [9] | [10]
inactive: all other assays above

C=CC(=O)NC(C)C
not listed: [8]
inactive: all other assays above

C1CCCCC1
not listed: [6] | [7] | [8]
inactive: all other assays above

O=C(O)CCCc1c[nH]c2ccccc12
not listed: [7] | [8]
inactive: all other assays above

COC(=O)CC(C(C)=O)C(=O)OC (stereo not given)
not listed: [8] | [9]
inactive: all other assays above

Cc1ccccc1S(N)(=O)=O
inactive: all assays above

ClC1=C(Cl)C1(Cl)Cl
not listed: [8]
inactive: all other assays above

Cc1ccc(N(CCO)CCO)cc1
not listed: [8]
inactive: all other assays above

CCC(CO)(CO)CO
not listed: [7] | [8] | [9]
inactive: all other assays above

CCN(Cc1cccc(S(=O)(=O)O)c1)c1ccc(C(=C2C=CC(=[N+](CC)Cc3cccc(S(=O)(=O)O)c3)C=C2)c2ccccc2S(=O)(=O)[O-])cc1
active: [6] 13.9 µM
not listed: [8] | [9]
inactive: all other assays above

CCCCCCCCCCCCCOC(=O)CCSCCC(=O)OCCCCCCCCCCCCC
not listed: [10]
inactive: all other assays above

CCC(C)(C)C(=O)O
inactive: all assays above

CC(=O)OCCC(C)CC(C)(C)C (stereo not given)
not listed: [8] | [9] | [10]
inactive: all other assays above

CC(=O)c1ccc[nH]1
not listed: [7] | [8]
inactive: all other assays above

CC(O)Cn1cnc2c1c(=O)n(C)c(=O)n2C (stereo not given)
inactive: all assays above

CC(C)C(O)C(C)(C)CO (stereo not given)
not listed: [8]
inactive: all other assays above

C=C(C)c1ccccc1
inactive: all assays above

CC(C)(C)S
not listed: [6] | [7] | [8]
inactive: all other assays above

COc1cc(NS(=O)(=O)c2ccc(N)cc2)nc(C)n1
inactive: all assays above

CC(C)COC(=O)c1ccc(O)cc1
inactive: all assays above

Cc1cc([N+](=O)[O-])ccc1N
not listed: [8]
inactive: all other assays above

O=C(O)CCS
not listed: [9]
inactive: all other assays above

CC(C)(C)C(O)/C=C/c1ccc2c(c1)OCO2 (stereo not given)
not listed: [8]
inactive: all other assays above

CC(CO)(CO)C(=O)O
inactive: all assays above

C1=CCC2CC=CC2C1 (stereo not given)
inactive: all assays above

O=C(O)CCC(=O)c1ccc(-c2ccccc2)cc1
not listed: [8]
inactive: all other assays above

O=[N+]([O-])c1ccc2ncccc2c1
not listed: [10]
inactive: all other assays above

O=C(O)CNC(=O)c1ccccc1I
not listed: [5] | [8]
inactive: all other assays above

CCC(CO)(CO)[N+](=O)[O-]
not listed: [8] | [9]
inactive: all other assays above

CC1=C2[C@@H]([C@H](C)CC[C@H]2/C=C(\C)C(=O)O)[C@H](O)C1
not listed: [7] | [8]
inactive: all other assays above

O=c1[nH]c2cc(C(F)(F)F)c(N3CCOCC3)cc2n(CP(=O)(O)O)c1=O
not listed: [7] | [8]
inactive: all other assays above

c1ccc2sc(SSc3nc4ccccc4s3)nc2c1
inactive: all assays above

Cc1ccc(NC(=O)N(C)C)cc1NC(=O)N(C)C
not listed: [6] | [8] | [9]
inactive: all other assays above

CCCCCCC(O)CCCCCCCCCCC(=O)OC (stereo not given)
not listed: [4] | [5] | [6]
inactive: all other assays above

NC(=O)CCCCC(N)=O
not listed: [4] | [5]
inactive: all other assays above

COc1ccc(N)c([N+](=O)[O-])c1
not listed: [6] | [10]
inactive: all other assays above

O=C1OC[C@H](Cc2cccc(O)c2)[C@H]1Cc1cccc(O)c1
inactive: [1] | [2] | [3] | [10] | [6] | [7]

CCOC(=O)Oc1ccc(CCNC(=O)[C@H](CCSC)NC(C)=O)cc1OC(=O)OCC
inactive: [1] | [2] | [3] | [10] | [6] | [9]

BrC(Br)C(Br)Br
not listed: [4] | [5]
inactive: all other assays above

O=CNNC=O
inactive: [1] | [2] | [3] | [10] | [7] | [8]

C=Cc1ccc(OC(C)=O)cc1
not listed: [4] | [5]
inactive: all other assays above

CC(=O)OCCC1CCCCC1
inactive: [1] | [2] | [3] | [10] | [7]

CCO[Si](C)(CCCOCC1CO1)OCC (stereo not given)
inactive: [1] | [2] | [3] | [10] | [6] | [9]

CC(=O)C(=O)CC(C)C
not listed: [4] | [5]
inactive: all other assays above

CCCc1nc2c(C)cc(-c3nc4ccccc4n3C)cc2n1Cc1ccc(-c2ccccc2C(=O)O)cc1
inactive: [1] | [2] | [3] | [10] | [6]

CC(=O)OC(C)C[N+](C)(C)C (stereo not given)
not listed: [4] | [5]
inactive: all other assays above

CCCCCCCCCCCCCCCC(=O)OCC
inactive: [1] | [2] | [3] | [4] | [5] | [9]

Reference: PubChem BioAssay (Tox21)
